The values that follow come from PubChem BioAssay (NCI).

The panel holds about 83,000 compounds, 20% with a hit somewhere; the sample as a whole holds those more often.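 The endpoint reported here, percent growth, reads 100 for growth as untreated, 0 for no net growth and -100 for all cells dead.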 Calls of active or inactive are those of the source. The calls were made as follows: active = growth percent below 10; inactive = the rest.

For the test, the system named is MDA-MB-468 breast. The test is described as follows: NCI-60 one-dose screen, 48 h (100 = growth as untreated, 0 = no growth, -100 = all killed). The settings on record: 10 µM unless noted.
Take `O=C(/C=C/c1ccc(Oc2ccc(Br)cc2)cc1)c1ccc(Br)cc1`: the growth was 98.3% (inactive).
The result for `CN1CCC(=C(c2ccccc2)c2ccccc2)C(c2ccccc2)C1` (stereo not given) reads 87.6% (inactive); that for `Cc1c(Cc2ccccc2)c(=O)oc2c(C)c(OCC(=O)n3nc(C#N)cc3N)ccc12`, 114% (inactive).
The value for `CCCCCCCCCCCCNC(=S)N/N=C/c1ccccc1O` was 53.1% (inactive); that for `Oc1c(CN2CCCC2)cc(CSCc2ccccc2)c2cccnc12` was -33.1% (active).
The value for `NC(=S)N/N=C\c1nccc2c(N)cccc12` was -18.6% (active).
With `COc1ccc(/C(=C/c2ccc3ccccc3c2)c2nn[nH]n2)cc1OC`, the growth is 60.2% (inactive).
The result for `CC(=O)OC[C@]12CC[C@@H]([C@@H](C)C(N)=O)[C@@H]1[C@H]1CC[C@@H]3[C@@]4(C)CC[C@H](OC(C)=O)C(C)(C)[C@@H]4CC[C@@]3(C)[C@]1(C)CC2` reads -40.4% [100 µM] (active).
On to `COc1cc(C(=O)n2nc(N3CCOCC3)c3cc(-n4cccc4)ccc32)cc(OC)c1OC`, for which the growth was 49.2% (inactive).
Regarding `COc1cc(O)c2c(c1)[C@H]1O[C@@H]1C[C@H](O)[C@H](O)C(=O)/C=C\C[C@H](C)OC2=O`, the growth was -1.54% (active).
Take `CC1(C)CC[C@]23CC[C@]4(C)[C@H](CC[C@@H]5[C@@]6(C)CC[C@H](NCO)C(C)(C)[C@@H]6CC[C@]54C)[C@H]2[C@H]1OC3`: the growth is -56.6% (active).
The value for `CC(C)C[C@H](NC(=O)Cn1ccc(NCc2ccccc2)cc1=O)B(O)O` was -41.2% (active); that for `CCCCCCCCCCCCCCCCCCOc1ccccc1CC(=O)OCC[N+](C)(C)C` was -38.9% (active).
As to `CN(C)CCN1C(=O)c2cccc3c(/C=C/CN4C(=O)c5cccc6cccc(c56)C4=O)ccc(c23)C1=O`, the growth is 88.9% (inactive).
The result for `O=C(CN1CCN(c2cc3c(cc2F)c(=O)c(C(=O)O)cn3C2CC2)CC1)Nc1ccc(C(=O)/C=C/c2ccc(Cl)cc2)cc1` reads 95.1% (inactive); that for `COc1ccc(C2CC(=O)c3c(O)c(OC)c(OC)c(OC)c3O2)cc1O` (stereo not given), 8.92% (active); that for `O=C(N/N=C/c1ccccc1O)c1ccccc1Nc1ccnc(C(F)(F)F)c1`, -18.4% (active).
As to `S=C(c1ccccc1)N1CCN(c2cccc(Cl)c2)CC1`, the growth was 105% (inactive).
The result for `Cc1cc(N/N=C/c2nc(-c3ccc(Br)cc3)oc2C)c2cc(Cl)ccc2n1` reads 25.8% (inactive); that for `O=c1c2cnn(-c3ccccc3)c2n2c(CN3CCOCC3)nnc2n1-c1ccccc1`, 116% (inactive).
With `O=S(=O)(NCCNc1nccc(-c2c(-c3cccc(O)c3)nc3sccn23)n1)c1ccc(F)cc1`, the growth was 64.8% (inactive).
The result for `CC1(C)CC[C@]2(C(=O)O)CC[C@]3(C)C(=CCC4[C@@]5(C)C[C@@H](O)[C@@H]6OC(c7ccccc7O)OC[C@@]6(C)C5CC[C@]43C)C2C1` (stereo not given in full) reads 69.4% (inactive); that for `CS(=O)(=O)Nc1ccc([N+](=O)[O-])cc1Oc1ccccc1`, 100% (inactive).
`O=c1oc2ccccc2cc1-c1cc(-c2ccc(-c3cc(-c4cc5ccccc5oc4=O)nc(-c4cc5ccccc5oc4=O)c3)cc2)cc(-c2cc3ccccc3oc2=O)n1`: the growth is 84.3% (inactive).
The value for `N=C(N)c1ccc(-c2ccc(-c3ccc(Cl)cc3)s2)s1` was -71.2% (active).
